In PubChem BioAssay AID1159580 (chemical genetic matrix, 2015):
“And” between values parts separate entries of the source, which are not always exact repeats. Identical values can stand only once. The campaign covered roughly 5,500 compounds. About 2,000 (36%) were called active. Another 18% or so got no clear call; they are omitted. Cut-off read from the data, not from the text of the source: active = normalized growth mostly below about 0.91 (no sharp cut-off); inconclusive = no clear call, values can overlap the other calls; inactive = mostly above about 0.92. The list shows a part of the results.

Experiment: chemical genetic growth profiling, strain panel (AID 1159580);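 note: tested at 20 µM; growth read once vehicle control cultures reached saturation at 30 °C; 1 = growth at the plate median or of vehicle wells; lower values mean less growth of the strain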
Conditions: S. cerevisiae deletion strains, growth OD

Measured: normalized growth

CC1=C(/C=C/C(C)=C/C=C/C(C)=C/C=C/C=C(C)/C=C/C=C(C)/C=C/C2=C(C)CCCC2(C)C)C(C)(C)CCC1
active: locus YBR009C, strain hhf1, active compounds read low 1.1 [resistant]
inactive: locus YAL021C, strain ccr4, active compounds read low 0.978 | locus YAL026C, strain drs2, active compounds read low 0.997 | locus YAL030W, strain snc1, active compounds read low 0.995 | locus YBL061C, strain skt5, active compounds read low 0.997 | locus YBR021W, strain FUR4, active compounds read low 0.99 | locus YBR023C, strain chs3, active compounds read low 0.992 | locus YBR171W, strain sec66, active compounds read low 0.977 | locus YBR229C, strain ROT2, active compounds read low 1.01 | locus YBR231C, strain swc5, active compounds read low 1.02 | locus YBR279W, strain paf1, active compounds read low 0.987 | locus YCL011C, strain gbp2, active compounds read low 0.997 | locus YCL016C, strain dcc1, active compounds read low 1.01 | locus YCL029C, strain bik1, active compounds read low 1.02 | locus YCL061C, strain MRC1, active compounds read low 0.995 | locus YCL069W, strain vba3, active compounds read low 0.997 | locus YCR088W, strain abp1, active compounds read low 0.995 | locus YDL005C, strain med2, active compounds read low 0.998 | locus YDL035C, strain GPR1, active compounds read low 1 | locus YDL040C, strain nat1, active compounds read low 0.995 | locus YDL074C, strain BRE1, active compounds read low 1 | locus YDL101C, strain DUN1, active compounds read low 1.01 | locus YDL134C, strain PPH21, active compounds read low 1.01 | locus YDL185W, strain tfp1, active compounds read low 1.02 | locus YDL192W, strain arf1, active compounds read low 1.02 | locus YDR001C, strain nth1, active compounds read low 0.987 | locus YDR069C, strain doa4, active compounds read low 0.994 | locus YDR101C, strain arx1, active compounds read low 0.982 | locus YDR137W, strain rgp1, active compounds read low 0.964 | locus YDR150W, strain NUM1, active compounds read low 1.01 | locus YDR159W, strain sac3, active compounds read low 1.01 | locus YDR162C, strain NBP2, active compounds read low 1.02 | locus YDR195W, strain ref2 0.999 | locus YDR297W, strain sur2, active compounds read low 1.02 | locus YDR318W, strain mcm21, active compounds read low 1.01 | locus YDR334W, strain swr1, active compounds read low 0.99 | locus YDR335W, strain msn5, active compounds read low 0.997 | locus YDR388W, active compounds read low 1.01 | locus YDR392W, strain spt3, active compounds read low 0.982 | locus YDR502C, strain sam2, active compounds read low 0.993 | locus YEL003W, strain gim4, active compounds read low 1.02 | locus YEL037C, strain rad23, active compounds read low 0.999 | locus YEL061C, strain CIN8 (second series), active compounds read low 0.997 | locus YEL061C, strain CIN8, active compounds read low 1.01 | locus YER015W, strain faa2, active compounds read low 0.973 | locus YER016W, strain bim1, active compounds read low 1 | locus YER110C, active compounds read low 1 | locus YER111C, strain swi4, active compounds read low 0.983 | locus YER155C, strain BEM2 (second series), active compounds read low 1.04 | locus YER155C, strain BEM2, active compounds read low 1.01 | locus YER167W, strain BCK2, active compounds read low 1.01 | locus YFR010W, strain ubp6, active compounds read low 1 | locus YGL078C, strain dbp3, active compounds read low 0.996 | locus YGL086W, strain mad1, active compounds read low 1.01 | locus YGL167C, strain pmr1, active compounds read low 0.992 | locus YGL173C, strain kem1, active compounds read low 1 | locus YGL227W, strain vid30, active compounds read low 0.99 | locus YGL240W, strain doc1, active compounds read low 1.02 | locus YGL248W, strain PDE1, active compounds read low 1.01 | locus YGL253W, strain hxk2, active compounds read low 0.949 | locus YGR135W, strain pre9, active compounds read low 1.03 | locus YGR229C, strain SMI1, active compounds read low 1 | locus YGR252W, strain gcn5, active compounds read low 0.998 | locus YHR013C, strain ard1, active compounds read low 0.967 | locus YHR027C, strain rpn1, active compounds read low 1.01 | locus YHR030C, strain SLT2, active compounds read low 1.02 and 1.01 | locus YHR079C, strain IRE1 (second series), active compounds read low 1 | locus YHR079C, strain IRE1, active compounds read low 1.04 | locus YHR094C, strain hxt1, active compounds read low 0.999 | locus YHR129C, strain ARP1, active compounds read low 1.01 | locus YHR142W, strain chs7, active compounds read low 0.967 | locus YHR200W, strain rpn10, active compounds read low 1.01 | locus YIL066C, strain RNR3, active compounds read low 1.01 | locus YIL073C, strain SPO22, active compounds read low 1.07 | locus YIL125W, strain kgd1, active compounds read low 0.998 | locus YIR030C, strain dcg1, active compounds read low 1 | locus YJL092W, strain hpr5, active compounds read low 0.992 | locus YJL095W, strain BCK1 (second series), active compounds read low 0.989 | locus YJL095W, strain BCK1, active compounds read low 1.03 and 1.02 | locus YJL115W, strain asf1, active compounds read low 0.996 | locus YJL129C, strain trk1, active compounds read low 0.969 | locus YJL134W, strain LCB3, active compounds read low 1.01 | locus YJL154C, strain vps35, active compounds read low 0.999 | locus YJL164C, strain tpk1, active compounds read low 1.01 | locus YJL166W, strain qcr8, active compounds read low 0.955 | locus YJL168C, strain set2, active compounds read low 1 | locus YJL187C, strain SWE1 (second series), active compounds read low 1.01 | locus YJL187C, strain SWE1, active compounds read low 0.995 | locus YJR043C, strain POL32, active compounds read low 1.01 | locus YJR066W, strain TOR1, active compounds read low 0.974 | locus YKL009W, strain mrt4, active compounds read low 0.941 | locus YKL068W, active compounds read low 1.01 | locus YKL085W, strain MDH1 (second series), active compounds read low 0.983 | locus YKL085W, strain MDH1, active compounds read low 0.983 | locus YKL160W, strain elf1, active compounds read low 0.927 | locus YKR001C, strain vps1, active compounds read low 0.986 | locus YKR026C, strain gcn3, active compounds read low 0.987 | locus YKR091W, strain srl3, active compounds read low 0.991 | locus YLL001W, strain dnm1, active compounds read low 0.926 | locus YLL026W, active compounds read low 0.999 | locus YLL041C, strain sdh2, active compounds read low 1.03 | locus YLR027C, strain aat2, active compounds read low 0.998 | locus YLR039C, strain RIC1, active compounds read low 0.996 | locus YLR058C, strain SHM2, active compounds read low 1.01 | locus YLR102C, strain apc9, active compounds read low 0.997 | locus YLR113W, strain HOG1, active compounds read low 1.02 | locus YLR221C, strain rsa3, active compounds read low 0.977 | locus YLR258W, strain gsy2, active compounds read low 1.02 | locus YLR262C, strain YPT6 (second series), active compounds read low 0.941 | locus YLR262C, strain YPT6, active compounds read low 0.982 | locus YLR268W, strain sec22, active compounds read low 0.992 | locus YLR320W, strain mms22, active compounds read low 0.994 | locus YLR330W, strain CHS5, active compounds read low 1.01 | locus YLR342W, strain FKS1 (second series), active compounds read low 1.01 | locus YLR342W, strain FKS1, active compounds read low 0.981 | locus YLR357W, strain rsc2, active compounds read low 0.957 | locus YLR370C, strain arc18, active compounds read low 1 | locus YLR371W, strain rom2, active compounds read low 1 | locus YLR384C, strain iki3, active compounds read low 1 | locus YLR418C, strain cdc73, active compounds read low 0.993 | locus YML016C, strain PPZ1, active compounds read low 1 | locus YML032C, strain rad52, active compounds read low 1 | locus YML120C, strain ndi1, active compounds read low 0.962 | locus YML124C, strain tub3, active compounds read low 1 | locus YMR058W, strain fet3, active compounds read low 0.985 | locus YMR078C, strain ctf18, active compounds read low 1.03 | locus YMR125W, strain sto1, active compounds read low 0.929 | locus YMR129W, active compounds read low 0.996 | locus YMR205C, strain PFK2, active compounds read low 0.934 | locus YMR223W, strain ubp8, active compounds read low 1.01 | locus YMR231W, strain pep5, active compounds read low 0.997 | locus YMR263W, strain SAP30, active compounds read low 1.02 | locus YMR307W, strain GAS1, active compounds read low 1.06 | locus YNL067W, strain RPL9B, active compounds read low 1.01 | locus YNL071W, strain lat1, active compounds read low 0.984 | locus YNL153C, strain GIM3, active compounds read low 1.01 | locus YNL183C, strain NPR1, active compounds read low 0.97 | locus YNL209W, strain ssb2, active compounds read low 0.997 | locus YNL233W, strain BNI4, active compounds read low 1.01 | locus YNL248C, strain rpa49, active compounds read low 0.906 | locus YNL250W, strain rad50, active compounds read low 1.02 | locus YNL271C, strain bni1, active compounds read low 0.997 | locus YNL298W, strain CLA4, active compounds read low 0.991 | locus YNL307C, strain MCK1, active compounds read low 1.01 | locus YNL322C, strain KRE1 (second series), active compounds read low 0.993 | locus YNL322C, strain KRE1, active compounds read low 1.01 | locus YNR049C, strain mso1, active compounds read low 1.01 | locus YNR052C, strain pop2, active compounds read low 1 | locus YOL006C, strain TOP1, active compounds read low 1.01 | locus YOL012C, strain htz1 1.24 | locus YOL147C, strain pex11, active compounds read low 1.01 | locus YOR001W, strain rrp6, active compounds read low 1.07 | locus YOR061W, strain CKA2, active compounds read low 1.01 | locus YOR069W, strain VPS5, active compounds read low 1.01 | locus YOR070C, strain gyp1, active compounds read low 1 | locus YOR080W, strain dia2, active compounds read low 0.996 | locus YOR083W, strain WHI5, active compounds read low 0.94 | locus YOR106W, strain vam3, active compounds read low 0.922 | locus YOR136W, strain idh2, active compounds read low 1.02 | locus YOR144C, strain elg1, active compounds read low 1 | locus YOR184W, strain ser1, active compounds read low 1.01 | locus YOR231W, strain MKK1, active compounds read low 1.02 | locus YOR265W, strain rbl2, active compounds read low 0.992 | locus YOR270C, strain vph1, active compounds read low 0.875 | locus YOR290C, strain snf2, active compounds read low 0.953 | locus YOR316C, strain cot1, active compounds read low 1 | locus YPL051W, strain arl3, active compounds read low 1.02 | locus YPL078C, strain atp4, active compounds read low 0.931 | locus YPL106C, strain sse1, active compounds read low 1.03 | locus YPL240C, strain hsp82, active compounds read low 1 | locus YPL241C, strain CIN2, active compounds read low 1.01 | locus YPL256C, strain CLN2, active compounds read low 0.994 | locus YPR119W, strain clb2, active compounds read low 1.01 | locus YPR141C, strain kar3, active compounds read low 1.01 | locus YPR163C, strain tif3, active compounds read low 1 | locus YPR167C, strain met16, active compounds read low 1.01 | strain wtn01, active compounds read low 0.991
